Consider 48 molecules from PubChem BioAssay AID1851 (National Center for Advancing Translational Sciences (NCATS), 2009).

Among all 16,000 compounds or so, about 5,700 (36%) were called active. Another 24% or so got no clear call; they are omitted. The list shows a part of the results. Unmarked numbers belong to inactive results. The call rests on the fitted dose curve; in most records, active means well fitted curve in the direction sought with a large enough effect; inconclusive means small, poorly fitted or top-dose-only effect, or effect the other way; inactive means no such curve, though single readings can be large or run the other way.
On the % scale 0 is the no-effect control and ±100 the full control effect.

Sequence of Cytochrome P450 1A2 (Homo sapiens) (P05177 whole entry, looked up): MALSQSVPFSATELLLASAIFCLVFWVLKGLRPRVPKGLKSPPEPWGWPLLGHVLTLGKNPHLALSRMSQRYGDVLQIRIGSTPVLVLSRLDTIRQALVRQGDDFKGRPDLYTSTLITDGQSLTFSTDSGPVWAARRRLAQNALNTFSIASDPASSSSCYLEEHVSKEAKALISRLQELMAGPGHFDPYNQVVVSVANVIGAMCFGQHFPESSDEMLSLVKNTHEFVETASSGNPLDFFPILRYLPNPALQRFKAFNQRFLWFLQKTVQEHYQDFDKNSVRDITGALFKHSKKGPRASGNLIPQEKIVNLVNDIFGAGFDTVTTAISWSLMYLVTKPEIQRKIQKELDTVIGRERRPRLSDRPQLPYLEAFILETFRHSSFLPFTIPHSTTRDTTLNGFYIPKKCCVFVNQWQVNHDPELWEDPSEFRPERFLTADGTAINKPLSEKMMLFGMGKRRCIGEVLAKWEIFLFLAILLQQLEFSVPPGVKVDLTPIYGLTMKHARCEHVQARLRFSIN

The experiment addresses Cytochrome P450 1A2 (Homo sapiens) (UniProt P05177). In words: Cytochrome panel assay with activity outcomes. The settings on record: recombinant CYP, pro-luciferin dealkylation, luminescence, p450-cyp1a2; series mostly up to 57.1 µM; activity, negative = inhibition: at the top concentration.
As for `O=c1c(Cl)c(N2CCN(S(=O)(=O)c3ccc(F)cc3)CC2)cnn1-c1cccc(Cl)c1`, the AC50 (as a rule, the concentration giving half of the maximal activity seen) was “inactive”. On the same count and under the same terms, with `CCOC(=O)[C@@]12C[C@@H]1/C(=N/O)c1ccccc1O2` the figure was 3.98 µM (active). For the molecule `Cc1oncc1C(=O)Nc1ccc(C(F)(F)F)cc1`, the concentration at half-maximal activity (AC50) was 0.0631 µM (active).

With `CN(C)c1ccc(-c2ccc3ncnc(NC4CC4)c3c2)cc1`, the concentration at half-maximal activity (AC50) was 0.2 µM (active). Still for that read-out and setting: with `COc1cccc2[nH]c3c(N4CC(C)CC(C)C4)ncnc3c12` (stereo not drawn) the figure was 2 µM (active).

Take `C#CCCCO/N=C1/C[C@@H](O)[C@@H](O)[C@@H]2[C@@H]3C(=O)N(CCC(=O)OCC)C(=O)[C@H]3CC[C@@H]12`: the activity, negative = inhibition was -0.481% [at 11.4 µM]. Regarding `COc1ccc(-c2coc3cc(OC)cc(O)c3c2=O)cc1`, the AC50 is 3.16 µM (active). Take `COCC(=O)N1CCC2(CCCN(C(=O)Nc3cccc(C#N)c3)C2)CC1`: the “activity, negative = inhibition” value was 0.755%. Turning to `Cc1cc(C2C(C#N)=C(N)Oc3n[nH]c(C)c32)c(C)s1` (stereo not drawn), the AC50 is 15.8 µM (active). Same read-out and setting: with `c1ccc(C[C@@H](Nc2cccnc2)c2ccccc2)cc1` the figure was 0.2 µM (active); with `Cc1ccc2nc(Nc3nc(-c4ccccc4)cc(=O)[nH]3)nc(C)c2c1`, 4.47 µM (active).

As for `CCOC(=O)C(CC)(CC)C(=O)/C=C/c1ccc(Br)cc1`, the AC50 is 2.51 µM (active).

Turning to `CCOC(=O)c1cnc(SCCc2ccccc2)nc1N`, the AC50 is 25.1 µM (active). The same measure, in the same setting: with `c1ccc2c(N3CCOCC3)nc(-c3ccoc3)nc2c1` the figure was 1.26 µM (active). Take `CCCCCCCCCCCC1=C(O)C(=O)C=C(O)C1=O`: the “activity, negative = inhibition” value is -60.5%. As for `CCOc1cc(/C=C2/SC(=O)N(CC(=O)N3CCc4ccccc4C3)C2=O)ccc1OCC(=O)O`, the “activity, negative = inhibition” value was 6.34%. `CC(=O)N(/N=C1\Sc2ccccc2C1=O)c1ccccc1C`: the AC50 is 14.1 µM (active). On to `Nc1c(S(N)(=O)=O)cc(S(N)(=O)=O)cc1S(N)(=O)=O`, for which the activity, negative = inhibition was -11.6% [at 11.4 µM]. Consider `CC1(C)CCC=[N+]1[O-]`, for which the “activity, negative = inhibition” value is -0.975%. The same measure, in the same setting: to `CN(C)Cc1ccccc1-c1cc(NCc2ccccc2)ncn1` belongs -21%. As for `CC(C)CN1CC[C@@]2(CCCN(C(=O)c3cnccn3)C2)C1`, the “activity, negative = inhibition” value was -15.1%.

As to `CNC(=O)C(=O)NCCc1ccc(Cl)cc1`, the AC50 was 7.08 µM (active). On the same count and under the same terms, to `Cc1ccc(S(=O)(=O)NCCn2c(C)cc3ccccc32)cc1` belongs 15.8 µM (active). On the same count and under the same terms, to `C=C(C)COc1ccc(-c2n[nH]c(C)c2-c2ccc(OC)cc2)c(O)c1` belongs 14.1 µM (active). On to `COCC(=O)N/N=C/c1ccc(Sc2nc3ccccc3s2)o1`, for which the AC50 is 15.8 µM (active). With `COc1ccccc1N1CCN(C(=O)/C=C/c2ccc3c(c2)OCO3)CC1`, the AC50 is 25.1 µM (active).

Consider `CS(=O)(=O)c1nc2ccccc2n1Cc1ccccc1`, for which the concentration at half-maximal activity (AC50) was 11.2 µM (active). The same measure, in the same setting: to `O=C(Cc1cccs1)N/N=C/C(Br)=C/c1ccccc1` belongs 5.01 µM (active). For the molecule `COC(=O)c1ccc(NC(=O)N2CCC(O)(c3cccnc3)CC2)cc1`, the “activity, negative = inhibition” value is -13.5%.

Take `CN1CCN(NC(=O)c2ccccc2F)CC1`: the “activity, negative = inhibition” value is 11.1%. As to `CS(=O)(=O)Nc1cccc(-c2cncnc2NCc2cccs2)c1`, the AC50 is 15.8 µM (active). For the molecule `N#C/C(=C\c1cccs1)C(=O)NCC1CCCO1` (stereo not drawn), the AC50 is 12.6 µM (active). Same read-out and setting: with `Cc1sc2nc(C3CC3)nc(SCC(=O)N3CC(=O)Nc4ccccc43)c2c1C` the figure was 6.31 µM (active). For `O=C(c1cccc(F)c1)N1CCC[C@@]2(CCN(C(c3ccccc3)c3ccccc3)C2)C1`, the “activity, negative = inhibition” value was -0.977%. Same read-out and setting: with `CC1(C)S[C@@H]2[C@H](NC(=O)[C@@H](NC(=O)N3CCNC3=O)c3ccccc3)C(=O)N2[C@H]1C(=O)O` the figure was 1.79% [at 25.6 µM]; with `CN1C(=O)NC(c2ccc(O)cc2)C(C(=O)c2cccs2)C1(O)C(F)(F)F` (stereo not drawn), -30.6%. `CC(C)CO/N=C1/C[C@@H](O)[C@@H](O)[C@@H]2[C@H]3C(=O)N(c4ccc(F)cc4F)C(=O)[C@@H]3CC[C@@H]12`: the activity, negative = inhibition is -0.174% [at 11.4 µM]. Regarding `COc1ccc(N2C(=O)CCC(C(=O)O)C2c2ccc(F)cc2)cc1` (stereo not drawn), the “activity, negative = inhibition” value is 3.19%. Still for that read-out and setting: to `COCCn1nc2cc(C(=O)NCC34CC5CC(CC(C5)C3)C4)ccc2c1OC` belongs -21.7%. Take `CCCCOc1ccc(C(=O)CCN2CCCCC2)cc1`: the AC50 is 3.16 µM (active). `Cc1cc(N2C(=O)C(O)=C(C(=O)c3ccco3)C2c2ccc(O)cc2)no1` (stereo not drawn): the AC50 entry was “inactive”. As to `COc1ccc(CNc2nc(-c3c(C)noc3C)nc3ccccc23)c(OC)c1`, the AC50 is 0.794 µM (active). As to `COc1ccc(/C=N/n2cnc3c([nH]c4ccc(Br)cc43)c2=O)cc1CN1CCOCC1`, the concentration at half-maximal activity (AC50) is 12.6 µM (active).

Take `Cc1oc(C(C)(C)C)cc1C(=O)Nc1cccc(/C=C/C(=O)O)c1`: the “activity, negative = inhibition” value is -11.6%. As to `COc1ccc(C(=O)N/C(=C/c2cccs2)C(=O)NCCCn2ccnc2)cc1OC`, the “activity, negative = inhibition” value is -12.2%. The same measure, in the same setting: with `Cc1cc2c(nc1C)CCCN2CC(O)CN1CCCc2nc(C)c(C)cc21` the figure was -4.54% [at 11.4 µM]. Take `CCCCC(=O)Nc1sc2c(c1C(=O)OCC)CCC(C=O)=C2Cl`: the AC50 was 2.51 µM (active). As to `Cc1ccc(C(N)=Nc2ccccc2)cc1`, the activity, negative = inhibition is -14.7% [at 11.4 µM].
